For the first assay, the system named is PPARg:RXRa 90nM:30nM, anti-RXR (NR concentration 90 nM, RXRa partner concentration 30 nM). The assay is described as follows: PBM binding z-score (relative to random genomic background probes); higher = stronger binding; sequences stand for … in GC…GCGATTGACAGCGTAGAATGAAGG
The method, boiled down:
(§1)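 Custom Agilent 4×180K protein-binding microarrays carried double-stranded probes, each with a 34-nt variable region. These regions held direct-repeat seeds, single-nucleotide variants, half-site ablations and random human genomic background sequences. Ligand-free nuclear receptor dimers were incubated on the arrays for 1 h, antibodies against each partner (one per run) detected binding, and scanned fluorescence was regression-normalized. Binding z-scores take the random background probes as reference.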
In turn, CCAGACAGGAGAGAAGGTAACTCAGCCTCGATTA gave a PBM binding z-score of -0.398.
With CGTCAAAGTTCAAGGTAACGTACCAGAAAGCAGC, the PBM binding z-score worked out at 4.24.
Still for that read-out and setting: in the case of TCTAGTTGGTCACGGAAGTCACACACGACGGGTA it was 2.65; in that of ATATGTAGGTTATCGGTTCATTCAGTTTGCGCAT, 4.65.
In turn, CCTAGCAGGCCAATGTGGGTCACTCAAGGCTTGA gave a PBM binding z-score of 1.74.
The sequence TCATATAGGTAATACAGGTGAAAGTTGGCATCTA displayed a PBM binding z-score of 4.48.
On the same count and under the same terms, next, GCTAGCATGCCATTTGGGTCACTCAATGACGGGC: 0.397; CGTCAAAGTTCAAGGTAACGTTACAGAAAGCAGC: 4.37.
As to CCTTACGGGTCAAGGTTATAGCACGGGTGGTACG, the PBM binding z-score is 3.64.
Sequence CGAACTAGGGCATCCAGGACAGTGAATACATTGA gave a PBM binding z-score of 1.5.
TTATCAAGGTGAAGGTCGTTGATCCCTCTGTAGA yielded a PBM binding z-score of 3.49.
The same measure, in the same setting: next, CCAGACAGGTGAAATGTAACTCAGTCTGGTACGC: 1.07; GATTCAGGGTCAAGGCCAGAGTACGCGTATTGAT: 5.41; CGTCCAAGGTCAATGCTAGGTAAGTGAAAGCATT: 2.86.
The same measure, in the same setting: in the case of CTCGAAAGGTCGTGCTCAGGTGACTATACCAAAC it was 2.76; in that of GCTGCTAGGTCCGGTTGGTCAGCTAACGGGTACG, -0.851.
Still for that read-out and setting: next, TTACCAAGGTGAGCTGAGGTCGTTGACCCAACTC: 0.348.
Consider TCTATTAGTTGACGGGCAACCGACGAGTCCGTTT, for which the PBM binding z-score is 2.48.
As to TTACCAAGGTGAACGTCGTTGATCCCTCTGTAGA, the PBM binding z-score came out at 1.07.
GCTATTAGTCGAAAGGGCAACCGAATGATTCTCG came in with a PBM binding z-score of 3.76.
Sequence CCTAGCAGGCTAGGGTCACTCAAGCATTTCGCTT displayed a PBM binding z-score of 0.841.
CGTCCAAGGTCAAAAGTCAGTGAAGAGATGACGG returned a PBM binding z-score of 5.
Still for that read-out and setting: in the case of ATCGAAAGATCGTGAGGTGAGTATACAGAAAGGC it was 0.106.
Still for that read-out and setting: in the case of CCTCGGAGGACCACAGGAGGTCAGAGCTGCCAGA it was -0.575; in that of TCGAGTAGGTTACCAATGGGGTATTCAGCTTTCT, 1.28; in that of AGAACGAGGGCACGCTGAGATGATAGCAGAGTAG, 1.41.
Still for that read-out and setting: in the case of ATCTCTAAGTAAAGTTCAGTGAAAGATCGATAGA it was 2.75; in that of TCTTGTAGATCAAAAGAGGTTAAGAAAGTGCGCT, 2.16.
ATATGTAGGTTAAGGGTCATTCAGGTTGGTTCGC: the PBM binding z-score came out at 11.1.
The same measure, in the same setting: in the case of CGAACTAGGTCACTGACAGGACAGTGAATAGTAA it was 6.09.
CCTACTGGGCCATCACGTCATTGATATCAACGTT displayed a PBM binding z-score of 0.648.
ACCATTAGTTGAGACGAGGGCAACCGATAGGTTG: the PBM binding z-score is -0.228.
On the same count and under the same terms, in the case of TCGAGTAGGTTACCAATGGGGCATTCTGCTTTCT it was 0.902.
The same measure, in the same setting: next, CAAACTAGGTCAAGAGGTCAATGTCCGCTTCCCG: 8; TAGCCTAGGTCATTCATGGGCCAGTATAGAAAGC: 1.1.
Still for that read-out and setting: in the case of GCTTACGGGTCAAAGGTAATAGCATGAATAGAAT it was 8.44.
As to TTACCAAGGTAAAGGTCGTTGATCCCTCTGTAGA, the PBM binding z-score was found to be 7.74.
As for TCTTGTAGATCAACAGGGGGTTAAGAAAGATCGA, the PBM binding z-score was 3.26.
Turning to CAAACTAGGTCAAGGCCAAAGTCGGTTTGTGCCA, the PBM binding z-score was 6.26.
Same read-out and setting: in the case of CCAGACAGTTGAGAAGGTAACTCAGCCTCGATTA it was 0.0662.

The subject of the next assay is PPARg:RXRa DBDmut IVT, anti-RXR (DBD mutation: RXRa K156A/R161A, NR concentration 270 nM, RXRa partner concentration 90 nM). Described as above. The method, boiled down: as §1
Sequence CCAGACAGGAGAGAAGGTAACTCAGCCTCGATTA had a PBM binding z-score of -0.43.
CGTCAAAGTTCAAGGTAACGTACCAGAAAGCAGC had a PBM binding z-score of 0.681.
Still for that read-out and setting: next, TCTAGTTGGTCACGGAAGTCACACACGACGGGTA: 2.3.
The same measure, in the same setting: in the case of ATATGTAGGTTATCGGTTCATTCAGTTTGCGCAT it was 7.25.
The same measure, in the same setting: in the case of CCTAGCAGGCCAATGTGGGTCACTCAAGGCTTGA it was 4.05.
The sequence TCATATAGGTAATACAGGTGAAAGTTGGCATCTA came in with a PBM binding z-score of 4.09.
GCTAGCATGCCATTTGGGTCACTCAATGACGGGC displayed a PBM binding z-score of 0.671.
Sequence CGTCAAAGTTCAAGGTAACGTTACAGAAAGCAGC had a PBM binding z-score of 1.03.
Still for that read-out and setting: next, CCTTACGGGTCAAGGTTATAGCACGGGTGGTACG: 1.93.
In the case of CGAACTAGGGCATCCAGGACAGTGAATACATTGA, the PBM binding z-score was found to be 7.07.
Same read-out and setting: next, TTATCAAGGTGAAGGTCGTTGATCCCTCTGTAGA: 2.89; CCAGACAGGTGAAATGTAACTCAGTCTGGTACGC: 1.56; GATTCAGGGTCAAGGCCAGAGTACGCGTATTGAT: 3.79.
The sequence CGTCCAAGGTCAATGCTAGGTAAGTGAAAGCATT showed a PBM binding z-score of 2.99.
In turn, CTCGAAAGGTCGTGCTCAGGTGACTATACCAAAC yielded a PBM binding z-score of 1.01.
Same read-out and setting: next, GCTGCTAGGTCCGGTTGGTCAGCTAACGGGTACG: -0.426; TTACCAAGGTGAGCTGAGGTCGTTGACCCAACTC: 0.928; TCTATTAGTTGACGGGCAACCGACGAGTCCGTTT: 2.04.
On to TTACCAAGGTGAACGTCGTTGATCCCTCTGTAGA, for which the PBM binding z-score was 2.54.
The sequence GCTATTAGTCGAAAGGGCAACCGAATGATTCTCG yielded a PBM binding z-score of 0.549.
Still for that read-out and setting: in the case of CCTAGCAGGCTAGGGTCACTCAAGCATTTCGCTT it was 0.26; in that of CGTCCAAGGTCAAAAGTCAGTGAAGAGATGACGG, 2.6; in that of ATCGAAAGATCGTGAGGTGAGTATACAGAAAGGC, -1.15.
The same measure, in the same setting: next, CCTCGGAGGACCACAGGAGGTCAGAGCTGCCAGA: -0.849.
Still for that read-out and setting: next, TCGAGTAGGTTACCAATGGGGTATTCAGCTTTCT: 3.18; AGAACGAGGGCACGCTGAGATGATAGCAGAGTAG: 4.28.
As for ATCTCTAAGTAAAGTTCAGTGAAAGATCGATAGA, the PBM binding z-score is 0.19.
TCTTGTAGATCAAAAGAGGTTAAGAAAGTGCGCT displayed a PBM binding z-score of 1.47.
In turn, ATATGTAGGTTAAGGGTCATTCAGGTTGGTTCGC returned a PBM binding z-score of 7.43.
Same read-out and setting: in the case of CGAACTAGGTCACTGACAGGACAGTGAATAGTAA it was 8.19.
On the same count and under the same terms, in the case of CCTACTGGGCCATCACGTCATTGATATCAACGTT it was 4.36; in that of ACCATTAGTTGAGACGAGGGCAACCGATAGGTTG, 0.237; in that of TCGAGTAGGTTACCAATGGGGCATTCTGCTTTCT, 3.32.
The same measure, in the same setting: in the case of CAAACTAGGTCAAGAGGTCAATGTCCGCTTCCCG it was 8.38.
TAGCCTAGGTCATTCATGGGCCAGTATAGAAAGC displayed a PBM binding z-score of 1.41.
The same measure, in the same setting: in the case of GCTTACGGGTCAAAGGTAATAGCATGAATAGAAT it was 4.96; in that of TTACCAAGGTAAAGGTCGTTGATCCCTCTGTAGA, 0.8; in that of TCTTGTAGATCAACAGGGGGTTAAGAAAGATCGA, 2.83.
CAAACTAGGTCAAGGCCAAAGTCGGTTTGTGCCA yielded a PBM binding z-score of 8.27.
Still for that read-out and setting: in the case of CCAGACAGTTGAGAAGGTAACTCAGCCTCGATTA it was 0.0699.

These data come from the supplement of paper PMC6555819.
